40 compounds from PubChem BioAssay AID1347145 (National Center for Advancing Translational Sciences (NCATS), 2019) can be followed below.

Inconclusive results are not listed. Where a call stands in place of a potency, no number is given. Activity calls are given as the source filed them. Calls come from the whole dose curve; as a rule, active = well fitted inhibition curve with a large enough effect; inconclusive = small, poorly fitted or top-dose-only effect; inactive = no such curve, though single readings can be large or run the other way.
Potency is the fitted concentration of half-maximal effect.

Sequence of N-terminal Xaa-Pro-Lys N-methyltransferase 1 (Homo sapiens) (Q9BV86 whole entry, looked up): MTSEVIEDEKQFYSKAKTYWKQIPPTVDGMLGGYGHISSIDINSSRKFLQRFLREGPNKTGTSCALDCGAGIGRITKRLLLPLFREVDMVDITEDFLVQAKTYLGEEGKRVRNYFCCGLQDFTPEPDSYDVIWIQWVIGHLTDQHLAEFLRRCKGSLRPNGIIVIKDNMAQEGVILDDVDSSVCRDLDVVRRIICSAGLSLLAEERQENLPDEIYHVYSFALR

This assay deals with N-terminal Xaa-Pro-Lys N-methyltransferase 1 (Homo sapiens) (UniProt Q9BV86). Description: qHTS Assay for Inhibitors of N-terminal methyltransferase 1 (NTMT1): MTaseGlo Assay Confirmatory Screen, Round 1. Particulars: Recombinant NTMT1, MTase-Glo SAH luminescence; series mostly up to 57.1 µM. An excerpt:
Assay Submitter (PI): Rong Huang Ph.D, Purdue University, West Lafayette, IN 47907 The N-terminal methytransferase 1 is the first methyltransferase that methylates protein alpha-N-amines and plays an important role in regulating cell mitosis, chromatin interactions and DNA repair. It is observed to be over-expressed in various cancer patient tissues like malignant melanoma and colorectal cancer tissues. Knockdown of NTMT1 in cancer cells causes cell mitotic defects and enhances sensitivity to DNA damaging chemotherapeutics. […] These critical cellular processes in which NTMT1 is implicated, coupled with emerging links to cellular dysfunction, strengthen the inference that NTMT1 is a compelling novel anticancer target. Progress have been made in understanding the molecular properties of NTMT1 and the biological consequences of protein alpha-N-terminal methylation, but there are no specific small molecule probes available for NTMT1 to fully characterize its MTase activity. To address this unmet need, a panel of assay is created and established to enable quantitative high-throughput screening (qHTS) for novel, potent, and selective small molecule NTMT1 inhibitors. Two orthogonal qHTS that use different reagents (ThioGlo vs. MTaseGlo) are developed for primary robotic screening against the NCATS chemical library of more than 400,000 small molecules. Identified inhibitors are reacquired, validated, and further characterized. MTaseGlo Assay is a luminescence screen that measure the activity of methyltransferases based on the reaction product S-adenosyl homocysteine (SAH). The substrate SAM is converted to SAH upon enzyme activation. MTase-Glo reagent and detection solution convert SAH to ATP and measure the light from the luciferase reaction. […] Early Translation Branch (ETB) National Center for Advancing Translational Sciences (NCATS) National Institute of Health (NIH)
Materials: NTMT1 enzyme, substrate SPKRIA, control peptide RCC1-6 is provided by the Huang laboratory. MTaseGlo Assay: In brief, 3 µL of enzyme mixture (final concentrations of 125 nM and 100 µM for NTMT1 and SAM, respectively) into all wells of a 1,536-well solid-bottom white plate (Greiner Bio One, Monroe, NC). 23 nL of DMSO or Ac-RCC1-10 (final concentration range 234 nM to 143 microM) was transferred via Wako Pin-tool (Wako Automation, Richmond, VA) and incubated (RT) for ~15 minutes. Next, 1 µL of substrate (final concentration 1 µM) or buffer was dispensed, and the reaction proceeded for 30 minutes (RT, protected from light) followed by a 1 microL addition of [5X] MTase-Glo Reagent(R). Samples were incubated (RT, protected from light) for 30 minutes to allow for SAH to be converted to ADP, followed by a 5 microL addition of [1X] MTase-Glo Detection Solution(R) to allow for ADP to be converted to ATP, which was then detected with a luciferase reaction. Samples were centrifuged for 15 seconds at 1,000 RPM's, followed by a RT incubation for 30 minutes. Plates were then read using Luminescence optics on a ViewLux detector. Data were normalized to no-enzyme (0% activity) and no-inhibitor (DMSO; 100%) controls, and the resulting percent inhibition data were fitted to a 4-parameter Hill equation using Graphpad Prism.
On the technique in general: Quantitative high-throughput screening tests each substance at several concentrations.
On to `COc1cc2c(NC3CCN(C(C)C)CC3)nc(N3CCCN(C)CC3)nc2cc1OCCCN1CCCC1`, for which the Potency entry was “inactive”.

Turning to `Nc1ncnc2c1ncn2[C@@H]1O[C@H](COP(=O)(O)OP(=O)(O)OC[C@H]2OC(O)[C@H](O)[C@@H]2O)[C@@H](O)[C@H]1O` (stereo not given in full), the Potency entry was “inactive”.

For `COc1cc2nc(NCCN(C)C)nc(NC3CC3)c2cc1OC`, the Potency entry was “inactive”.

For the compound `COC(=O)c1ccc2c(c1)nc(NC(=O)c1ccccc1)n2CCCc1ccccc1`, the Potency result is “inactive”.

Regarding `Nc1ncnc2c1ncn2[C@@H]1O[C@H](COP(=O)(O)O)[C@@H](O)[C@@H]1O`, the Potency result was “inactive”.

As for `COc1cc2nc(N3CCCN(C)CC3)nc(NC3CCCCC3)c2cc1OC`, the Potency entry is “inactive”.

In the case of `CC(C)(COP(=O)(O)OP(=O)(O)OC[C@H]1O[C@@H](n2cnc3c(N)ncnc32)[C@H](O)[C@@H]1OP(=O)(O)O)[C@H](O)C(=O)NCCC(=O)NCCS`, the Potency result is “inactive”.

Take `COc1cc2nc(N3CCN(C)CC3)nc(NC3CC3)c2cc1OC`: the Potency result was “inactive”.

Take `Nc1ccc(CCNc2ncnc3c2ncn3C2OC(CO)C(O)C2O)cc1` (stereo not given): the Potency entry is “inactive”.

In the case of `Nc1ncnc2c1ncn2[C@@H]1O[C@H](C[C@@H](N)CC[C@H](N)C(=O)O)[C@@H](O)[C@H]1O`, the Potency result was “inactive”.

With `Nc1[nH]c(=O)nc2c1ncn2C1OC(CO)C(O)C1O` (stereo not given), the Potency entry is “inactive”.

In the case of `COc1cc2c(NC3CCN(C)CC3)nc(N3CCCN(C)CC3)nc2cc1OCCCN1CCCC1`, the Potency entry was “inactive”.

On to `OC[C@@H]1O[C@@H](n2cnc3c(NCc4ccco4)ncnc32)[C@H](O)[C@H]1O`, for which the Potency entry is “inactive”.

Consider `Nc1nc(Nc2ccccc2)nc2c1ncn2[C@@H]1O[C@H](CO)C(O)[C@H]1O` (stereo not given in full), for which the Potency result was “inactive”.

On to `COc1cc2nc(N3CCN(C)CC3)nc(NC3CCN(Cc4ccccc4)CC3)c2cc1OC`, for which the Potency result is “inactive”.

For `C=CCNc1nc(NC2CCN(C)CC2)c2cc(OC)c(OC)cc2n1`, the Potency entry is “inactive”.

For `COc1cc2c(NC3CCN(C(C)C)CC3)nc(N3CCCN(C(C)C)CC3)nc2cc1OCCOCCN(C)C`, the Potency result was “inactive”.

With `COc1cc2c(NC3CCN(C4CCCCC4)CC3)nc(N3CCCCCC3)nc2cc1OCCCN1CCCCC1`, the Potency result is “inactive”.

Regarding `COc1cc2nc(NC3CCN(C)CC3)nc(N3CCCN(C)CC3)c2cc1OC`, the Potency entry was “inactive”.

For the compound `Nc1ncnc2c1ncn2[C@@H]1O[C@H](C(=O)N2CCN(CC(=O)Nc3cccc4c3CNC4=O)CC2)[C@@H](O)[C@H]1O`, the Potency entry is “inactive”.

Consider `CNC(=O)[C@H]1O[C@@H](n2cnc3c(N)ncnc32)[C@H](O)[C@@H]1O`, for which the Potency result is “inactive”.

In the case of `C/C(=C\CNc1ncnc2c1ncn2[C@@H]1O[C@@H](CO)[C@@H](O)[C@H]1O)CO`, the Potency result was “inactive”.

Consider `NC[C@H]1O[C@@H](n2cnc3c(N)ncnc32)[C@H](O)[C@@H]1O`, for which the Potency was 19.3 µM (active).

`OC[C@H]1O[C@@H](n2cnc3c(Nc4ccccc4)ncnc32)[C@H](O)[C@@H]1O`: the Potency result is “inactive”.

With `CC(C)=CCNc1ncnc2c1ncn2[C@@H]1O[C@H](CO)[C@@H](O)[C@H]1O`, the Potency entry was “inactive”.

Turning to `C[S+](CC[C@H](N)C(=O)O)C[C@H]1O[C@@H](n2cnc3c(N)ncnc32)[C@H](O)[C@@H]1O` (stereo not given in full), the Potency result is “inactive”.

In the case of `Nc1nc(Cl)nc2c1ncn2[C@@H]1O[C@H](COP(=O)(O)OP(=O)(O)OP(=O)(O)O)[C@@H](O)[C@H]1O`, the Potency entry is “inactive”.

Turning to `Nc1ncnc2c1ncn2[C@@H]1O[C@H](CSCC[C@H](N)C(=O)O)[C@@H](O)[C@H]1O`, the Potency result was “inactive”.

On to `COc1cc2nc(N3CCN(C)CC3)nc(NC3CCCC3)c2cc1OC`, for which the Potency entry was “inactive”.

As to `COc1cc2nc(N3CCOCC3)nc(NC3CCN(Cc4ccccc4)CC3)c2cc1OC`, the Potency entry was “inactive”.

As for `O=c1[nH]cnc2c1ncn2[C@@H]1O[C@H](CO)[C@@H](O)[C@H]1O`, the Potency entry is “inactive”.

Take `Nc1nc(Cl)nc2c1ncn2[C@@H]1O[C@H](CO)[C@@H](O)[C@@H]1F`: the Potency result was “inactive”.

Turning to `CNc1nc(NC2CC2)c2cc(OC)c(OC)cc2n1`, the Potency entry is “inactive”.

With `Nc1ncnc2c1ncn2[C@@H]1O[C@H](CO)[C@@H](O)[C@H]1O`, the Potency result was “inactive”.

For the compound `CCNC(=O)[C@H]1O[C@H](n2cnc3c(N)nc(NCCc4ccc(CCC(=O)O)cc4)nc32)[C@@H](O)[C@@H]1O`, the Potency result is “inactive”.

For the compound `Cc1cc2nc3c(=O)[nH]c(=O)nc-3n(C[C@H](O)[C@H](O)[C@H](O)COP(=O)(O)OP(=O)(O)OC[C@H]3O[C@@H](n4cnc5c(N)ncnc54)[C@H](O)[C@H]3O)c2cc1C`, the Potency entry was “inactive”.

Consider `Nc1ncnc2c1ncn2[C@@H]1O[C@H](COP(=O)(O)OP(=O)(O)OP(=O)(O)OP(=O)(O)OC[C@@H]2O[C@H](n3cnc4c(N)ncnc43)[C@@H](O)C2O)C(O)[C@H]1O` (stereo not given in full), for which the Potency entry is “inactive”.

In the case of `CC[C@H](C)n1cc(C)c2c(C(=O)NCc3c(C)cc(C)[nH]c3=O)cc(-c3ccc(N4CCNCC4)nc3)cc21`, the Potency entry was “inactive”.

As to `COc1cc2nc(N3CCN(C)CC3)nc(NCCC3CC3)c2cc1OC`, the Potency entry is “inactive”.

Turning to `COc1cc2nc(N3CCN(C)CC3)nc(NC3CCCCC3)c2cc1OC`, the Potency result is “inactive”.
